High-throughput results: PubChem BioAssay, The Scripps Research Institute Molecular Screening Center
Rows were chosen to be rich in hits. Some 3.5% of all compounds tested hit in one or more screens of this group.
FBW7 activator: activators of human E3 ligase FBW7. 0.13% of 650,000 active. AID 1259310. normalized activity (activation), % at 26.1 µM. AlphaScreen FBW7–phospho-cyclin E peptide binding, activator screen. Q969H0; in the data active = normalized activity above about 1.9%;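 also: purified mutant Fbw7 with reduced substrate affinity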
TEAD-YAP inh: TEAD-YAP interaction inhibition; HEK-TIYL cells, TEAD-Gal4/YAP UAS-luciferase luminescence; inhibition, % at 9.12 µM; 1.4% of 640,000 active; in the data active = inhibition above about 32%;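 also: 0% = median of test compound wells and 100% = reference inhibitor wells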
MITF primary: inhibitors of human MITF; O75030; AlphaScreen MITF homodimerization, bead proximity signal; inhibition, % at 2.6 µM; 0.91% of 650,000 active; in the data active = inhibition above about 50%;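 also: 0% = vehicle wells with protein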
GPR151 activ: activators of human GPR151 | Q8TDV0 | PathHunter beta-arrestin GPR151 cells, luminescence | activation, % at 11.2 µM | 1% of 650,000 active | AID 1508602; in the data active = activation above about 4.9%;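 also: 0% = median of compound wells and 100% = cells with positive control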
GPR151 conf act: confirmation of human GPR151 activators | shares compounds with GPR151 activ | 6,700 tested, under 10 active | AID 1508609 | activation, % at 11.2 µM | GPR151 PathHunter beta-arrestin cells, luminescence, 90 min; % of EA-reagent control over plate median;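 active = mean percent activation across replicates above the confirmation screen cutoff of 4.91%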
GPR119 counter: activates human GPR119 in a GPR151 counter-screen; 0.3% of 6,700 active; activation, % at 11.2 µM; GPR119 PathHunter beta-arrestin cells, luminescence, 90 min; 0 = compound-well median, 100 = enzyme-acceptor control; shares compounds with GPR151 activ;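 active = mean percent activation in the counterscreen above 29.09%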;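 also: counterscreen on off-target GPR119 to flag nonselective hits from the GPR151 activator screen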
Target sequence (Q8TDV5 whole entry, looked up): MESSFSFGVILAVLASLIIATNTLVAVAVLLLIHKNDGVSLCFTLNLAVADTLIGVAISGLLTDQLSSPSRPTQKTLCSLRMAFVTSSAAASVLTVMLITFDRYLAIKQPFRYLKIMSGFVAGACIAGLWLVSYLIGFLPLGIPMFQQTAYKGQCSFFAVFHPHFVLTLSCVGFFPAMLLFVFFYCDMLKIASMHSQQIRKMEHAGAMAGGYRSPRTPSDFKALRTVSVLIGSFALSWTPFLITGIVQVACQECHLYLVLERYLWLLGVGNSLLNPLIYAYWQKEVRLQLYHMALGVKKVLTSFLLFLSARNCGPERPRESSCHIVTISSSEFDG
An asterisk follows results filed as active; / = no result shown; ! = repeats disagree.

SMILES | FBW7 activator | TEAD-YAP inh | MITF primary | GPR151 activ | GPR151 conf act | GPR119 counter
COc1ccc(C(=O)Nn2c(C3CC3)nc3ccccc3c2=O)c(OC)c1 | 1 | 0 | 22 | -1 | / | /
O=C1OC(c2ccc(-c3ccccc3)cc2)=N/C1=C\c1cccnc1 | 0 | 4 | 2 | 14* | -1 | -5
CCOC(=O)c1c(C)oc2ccc(NS(=O)(=O)c3ccc(F)cc3C)cc12 | 0 | -1 | -14 | 1 | / | /
S=C(Nc1ccc(Cl)cc1)Nc1ccccn1 | 0 | -27 | 1 | 0 | / | /
Cc1cc([N+](=O)[O-])ccc1-c1ccc(/C=C2/NC(=O)N(Cc3ccc(Cl)cc3)C2=O)o1 | 0 | -5 | -2 | 0 | / | /
Cc1nccn1-c1ccc(NC(=O)C2CCCN(C3CCSCC3)C2)cc1 (stereo not drawn) | 0 | 13 | -23 | 6.8* | 1 | -3
Cc1ccccc1N1C(=O)c2ccc(Oc3ccc([N+](=O)[O-])cc3)cc2C1=O | 0 | 4 | 10 | 0 | / | /
Cc1cccc(C(=O)Nc2ccc(Br)cc2F)c1[N+](=O)[O-] | 0 | -65 | 1 | 1 | / | /
Cc1ccc([N+](=O)[O-])cc1NC(=O)Cc1ccc(F)cc1 | 0 | 0 | 7 | 5.4* | -1 | -11
COC(=O)COc1ccc(CNC2CCCCCCC2)cc1 | 0 | 3 | 0 | 5.4* | 0 | 4
CCOCCCNc1nc2c(S(=O)(=O)c3ccc(CC)cc3)nnn2c2ccccc12 | 0 | -4 | -4 | 2 | / | /
O=c1[nH]cc(N=Cc2ccc(O)cc2)c(=O)[nH]1 | 1 | -1 | -2 | -1 | / | /
O=c1oc2ccc(Cl)cc2cc1-c1nnc(-c2ccccc2Cl)o1 | 0 | -1 | 2 | 5.6* | 0 | -12
CCOC(=O)C1=C(c2ccccc2)N=c2s/c(=C\c3ccco3)c(=O)n2C1c1cccs1 (stereo not drawn) | 1 | -1 | 27 | 0 | / | /
CCn1c2ccccc2n2c(=O)n(CC(=O)Nc3ccc4c(c3)OCO4)nc12 | 1 | 14 | 9 | 5.7* | 1 | 2
COc1ccc(NC(=O)c2cc3cc(Cl)ccc3oc2=O)cc1 | 0 | -4 | -2 | 6.3* | 0 | 15
COC(=O)c1c(NC(=O)/C(C#N)=C/c2ccc([N+](=O)[O-])cc2)sc2c1CCCC2 | 0 | 19 | -3 | 3 | / | /
CC(C)(C)C(=O)N1CCCC(c2nc3c(nnn3Cc3ccccc3)c(=O)[nH]2)C1 (stereo not drawn) | 0 | -9 | 6 | 2 | / | /
CCOC(=O)c1[nH]ncc1CN1CCN(Cc2ccc(OC)cc2F)C(CCO)C1 (stereo not drawn) | 0 | 2 | 8 | -2 | / | /
COCc1ccc([C@@H]2C[C@H]3CN(c4ccccc4)C(=O)[C@]34CCCN24)o1 | 0 | 6 | 1 | 5.6* | 1 | 3
COc1ccc(S(=O)(=O)NNC(=S)NCC2CCCO2)c(OC)c1 (stereo not drawn) | 0 | -1 | 1 | 5.0* | -1 | -10
O=C1NC(=O)c2cc(NC(=O)C3CC3)ccc21 | 0 | -2 | 4 | 5.2* | 0 | 5
O=C(NC(c1ccccc1)c1ccccn1)c1ccc([N+](=O)[O-])cc1 (stereo not drawn) | 0 | 4 | 5 | 1 | / | /
COc1cc(C2/C(=C(\O)c3ccccc3)C(=O)C(=O)N2c2ccccn2)ccc1O (stereo not drawn) | 0 | -1 | -4 | 1 | / | /
COc1cc(C(=O)O/N=C(\N)c2ccc(Br)cc2)cc(OC)c1OC | 0 | 0 | 13 | 6.6* | 0 | -10
SMILES | FBW7 activator | TEAD-YAP inh | MITF primary | GPR151 activ | GPR151 conf act | GPR119 counter
Fc1ccc(NC(=S)NCCc2c[nH]c3ccccc23)cc1 | 0 | -2 | 19 | -1 | / | /
CCN1CC23C=CC(O2)C(C(=O)N2CCC(c4ccncc4)CC2)C3C1=O (stereo not drawn) | 0 | 2 | -5 | 0 | / | /
O=C(c1ccccc1[N+](=O)[O-])N(Cc1ccc(Cl)cc1)C1CCS(=O)(=O)C1 (stereo not drawn) | 0 | 0 | -14 | 5.0* | 1 | -2
CCn1c2ccccc2c2cc(CN3CCN(Cc4cc(OC)c(O)c(OC)c4)CC3)ccc21 | 0 | -6 | 46 | 1 | / | /
O=[N+]([O-])c1ccccc1NCCNCCO | 0 | 3 | -1 | 7.9* | 0 | -2
Cc1cc(OCC(=O)NCc2ccc(F)cc2)ccc1Cl | 0 | 2 | 7 | 6.1* | -1 | -3
COc1ccc(Cl)cc1NS(=O)(=O)c1ccc(F)cc1 | 0 | -10 | -13 | -1 | / | /
CC1=NN(c2ccc(C)cc2)C(=O)/C1=C/c1ccc2c(c1)OCO2 | 0 | -4 | -4 | 5.3* | 0 | -1
CCN=C(NS(=O)(=O)c1ccc(Br)cc1)c1ccccc1 | 0 | -3 | -4 | 0 | / | /
Cc1ccc(S(=O)(=O)N(C)c2ccc(C(=O)N3CCCC3)cc2)cc1 | 0 | 10 | 9 | 0 | / | /
O=C(CN(Cc1ccccc1)S(=O)(=O)c1ccc(Br)cc1)Nc1ccccc1Cl | 0 | -2 | -5 | 6.0* | 1 | 4
c1ccc(CN2CCC(Nc3ncc(-c4cccs4)cn3)CC2)cc1 | 0 | -10 | -3 | 6.8* | 0 | 4
CCOc1ccc(-n2c(=O)[nH]c3sc4c(c3c2=O)CCC4)cc1 | 0 | 4 | 5 | 2 | / | /
Cc1cc(NC(=O)NC(=O)c2ccccc2F)n[nH]1 | 0 | 9 | 4 | -3 | / | /
O=C(NCc1nc(-c2ccncc2)n[nH]1)C(c1ccccc1)C1CCCCC1 (stereo not drawn) | 0 | 0 | -6 | 7.1* | 0 | -2
COc1ccc(-c2csc3ncnc(SCc4c(C)noc4C)c23)cc1 | 0 | -3 | -16 | 8.1* | 0 | -4
O=C1CC(c2ccccc2)c2c(ccc3ccccc23)N1 (stereo not drawn) | 0 | 9 | 13 | 1 | / | /
CCCCN(C)C(=O)c1cn(C)c2ccc(S(=O)(=O)N3CCCC3)cc2c1=O | 0 | -2 | 13 | 0 | / | /
NNC(=O)c1cc(-c2ccc(F)cc2)nc2ccccc12 | 0 | 2 | 5 | 6.1* | 1 | 16
COC(=O)/C=c1/sc2n(c1=O)C(C)=CC(C)(C)N=2 | 0 | -16 | -11 | 3 | / | /
c1nnn(CC2CCOCO2)n1 (stereo not drawn) | 0 | 7 | 12 | 15* | 0 | -5
O=C(Nc1ccc(N2CCCCC2)c(C(=O)O)c1)c1ccco1 | 0 | -6 | 4 | 0 | / | /
CC(C)c1nnc2n1CCN(C(=O)c1cc(=O)c3ccccc3o1)CC2 | 0 | -22 | 3 | 7.3* | 1 | 2
CCOc1ccccc1-n1nnnc1SCC(=O)NC(C)(C)C | 0 | 3 | -1 | 6.9* | 1 | 2
